Assay results: the supplement of paper PMC10849652
Targets with a hit are over-represented here; the source holds about 8,800 in all. About 0.5% of all pairs of compound and target were hits. Unmarked numbers belong to inactive results.

compound: CCn1c(C(=O)N(C2CC2)C2CC2)cc2c3c(ncn3C)c(Nc3cc(C)n(C)n3)nc21; assay: log2 fold change, soluble protein after heating vs DMSO (PISA); higher = thermal stabilisation; K562 lysate, 10 uM; active = over 0.2 and 3.5 SD of the protein, either way, in both replicates (recomputed)
How it was run: (§1)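 K562 pellets were dounce-homogenised in PBS pH 7.4 containing 1 mM MgCl2, and the crude extract, at 1 mg/mL protein, was exposed to 10 μM compound for 30 min. Aliquots were heated for 3 min across 48°C-58°C, pooled, brought to 0.5% NP-40 at 4°C and spun at 21,000xg for 90 min, with the supernatant taken as soluble protein. TMTpro 16plex LC-MS/MS with equalised channel sums quantified that protein. Values are log-two fold changes in thermal stability relative to solvent controls, taken from duplicates.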

Chain of UniProt Q14004 (Q14004 whole entry, looked up): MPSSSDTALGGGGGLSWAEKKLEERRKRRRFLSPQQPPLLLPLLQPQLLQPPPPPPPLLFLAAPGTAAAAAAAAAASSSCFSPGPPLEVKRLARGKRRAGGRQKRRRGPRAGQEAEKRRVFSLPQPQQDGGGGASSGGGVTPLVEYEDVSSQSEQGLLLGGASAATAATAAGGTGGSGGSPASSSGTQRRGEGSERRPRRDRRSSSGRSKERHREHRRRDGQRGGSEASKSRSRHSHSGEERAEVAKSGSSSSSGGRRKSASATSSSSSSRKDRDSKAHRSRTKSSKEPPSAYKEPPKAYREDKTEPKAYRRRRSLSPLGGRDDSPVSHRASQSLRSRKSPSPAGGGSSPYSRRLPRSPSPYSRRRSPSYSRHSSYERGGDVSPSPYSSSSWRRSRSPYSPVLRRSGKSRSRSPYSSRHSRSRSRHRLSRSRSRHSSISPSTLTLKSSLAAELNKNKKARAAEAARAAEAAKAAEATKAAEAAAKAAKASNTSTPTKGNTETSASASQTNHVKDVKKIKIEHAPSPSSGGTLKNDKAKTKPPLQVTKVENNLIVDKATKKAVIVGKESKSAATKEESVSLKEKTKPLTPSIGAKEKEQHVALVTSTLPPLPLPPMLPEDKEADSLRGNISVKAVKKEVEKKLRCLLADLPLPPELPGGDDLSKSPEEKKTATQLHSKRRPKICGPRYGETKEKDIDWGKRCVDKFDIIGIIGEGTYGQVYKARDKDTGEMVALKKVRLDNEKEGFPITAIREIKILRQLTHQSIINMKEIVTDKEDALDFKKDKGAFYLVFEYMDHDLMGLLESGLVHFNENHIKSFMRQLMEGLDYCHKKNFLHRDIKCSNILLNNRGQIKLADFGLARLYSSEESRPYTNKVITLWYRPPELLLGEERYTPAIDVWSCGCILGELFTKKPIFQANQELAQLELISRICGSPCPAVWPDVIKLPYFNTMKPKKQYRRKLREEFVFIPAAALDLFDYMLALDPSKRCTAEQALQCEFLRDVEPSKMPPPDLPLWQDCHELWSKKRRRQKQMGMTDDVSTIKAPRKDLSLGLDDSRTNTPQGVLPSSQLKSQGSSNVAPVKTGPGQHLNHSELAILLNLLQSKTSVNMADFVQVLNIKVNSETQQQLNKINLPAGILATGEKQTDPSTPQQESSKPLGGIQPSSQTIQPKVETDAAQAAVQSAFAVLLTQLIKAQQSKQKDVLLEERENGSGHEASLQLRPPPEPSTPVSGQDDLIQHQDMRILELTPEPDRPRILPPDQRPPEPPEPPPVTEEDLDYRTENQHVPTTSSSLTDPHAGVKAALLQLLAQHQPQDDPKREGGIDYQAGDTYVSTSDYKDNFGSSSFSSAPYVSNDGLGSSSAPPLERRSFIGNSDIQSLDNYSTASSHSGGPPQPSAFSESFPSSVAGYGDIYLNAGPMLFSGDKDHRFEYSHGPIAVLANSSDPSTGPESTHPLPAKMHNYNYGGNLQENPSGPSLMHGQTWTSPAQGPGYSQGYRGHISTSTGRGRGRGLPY
Chain of UniProt P11274 (P11274 whole entry, looked up): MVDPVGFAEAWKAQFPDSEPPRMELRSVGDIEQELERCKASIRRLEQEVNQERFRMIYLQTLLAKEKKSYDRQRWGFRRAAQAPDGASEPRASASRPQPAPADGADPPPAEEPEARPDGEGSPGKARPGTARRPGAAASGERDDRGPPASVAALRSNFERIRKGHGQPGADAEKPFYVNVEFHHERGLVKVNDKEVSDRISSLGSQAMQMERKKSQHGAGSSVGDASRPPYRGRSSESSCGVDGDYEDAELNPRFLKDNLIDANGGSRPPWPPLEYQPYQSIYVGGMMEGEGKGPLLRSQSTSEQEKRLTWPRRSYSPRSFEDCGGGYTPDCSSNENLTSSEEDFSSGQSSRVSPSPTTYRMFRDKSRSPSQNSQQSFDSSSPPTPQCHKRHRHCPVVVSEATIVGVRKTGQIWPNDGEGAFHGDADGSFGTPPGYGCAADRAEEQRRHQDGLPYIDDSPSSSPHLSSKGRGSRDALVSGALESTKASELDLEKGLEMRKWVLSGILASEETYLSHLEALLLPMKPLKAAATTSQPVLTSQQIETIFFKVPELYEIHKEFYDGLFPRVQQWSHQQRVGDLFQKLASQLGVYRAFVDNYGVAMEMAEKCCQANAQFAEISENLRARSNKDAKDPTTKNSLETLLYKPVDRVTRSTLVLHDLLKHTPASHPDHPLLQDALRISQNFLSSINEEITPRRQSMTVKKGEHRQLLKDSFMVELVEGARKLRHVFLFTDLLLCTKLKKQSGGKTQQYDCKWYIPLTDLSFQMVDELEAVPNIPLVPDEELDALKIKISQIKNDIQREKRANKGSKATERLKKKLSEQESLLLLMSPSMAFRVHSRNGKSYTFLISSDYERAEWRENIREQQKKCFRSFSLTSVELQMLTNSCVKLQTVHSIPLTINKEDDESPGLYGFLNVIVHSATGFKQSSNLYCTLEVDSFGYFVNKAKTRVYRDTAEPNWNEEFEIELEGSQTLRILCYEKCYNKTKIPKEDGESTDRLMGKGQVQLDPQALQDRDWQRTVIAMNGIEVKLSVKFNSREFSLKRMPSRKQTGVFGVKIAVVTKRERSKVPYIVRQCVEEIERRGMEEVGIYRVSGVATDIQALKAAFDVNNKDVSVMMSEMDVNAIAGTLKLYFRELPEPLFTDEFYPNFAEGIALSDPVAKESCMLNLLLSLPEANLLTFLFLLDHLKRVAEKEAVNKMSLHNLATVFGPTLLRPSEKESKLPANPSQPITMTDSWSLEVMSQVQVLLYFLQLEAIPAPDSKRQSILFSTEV
Chain of UniProt P21127 (P21127 whole entry, looked up): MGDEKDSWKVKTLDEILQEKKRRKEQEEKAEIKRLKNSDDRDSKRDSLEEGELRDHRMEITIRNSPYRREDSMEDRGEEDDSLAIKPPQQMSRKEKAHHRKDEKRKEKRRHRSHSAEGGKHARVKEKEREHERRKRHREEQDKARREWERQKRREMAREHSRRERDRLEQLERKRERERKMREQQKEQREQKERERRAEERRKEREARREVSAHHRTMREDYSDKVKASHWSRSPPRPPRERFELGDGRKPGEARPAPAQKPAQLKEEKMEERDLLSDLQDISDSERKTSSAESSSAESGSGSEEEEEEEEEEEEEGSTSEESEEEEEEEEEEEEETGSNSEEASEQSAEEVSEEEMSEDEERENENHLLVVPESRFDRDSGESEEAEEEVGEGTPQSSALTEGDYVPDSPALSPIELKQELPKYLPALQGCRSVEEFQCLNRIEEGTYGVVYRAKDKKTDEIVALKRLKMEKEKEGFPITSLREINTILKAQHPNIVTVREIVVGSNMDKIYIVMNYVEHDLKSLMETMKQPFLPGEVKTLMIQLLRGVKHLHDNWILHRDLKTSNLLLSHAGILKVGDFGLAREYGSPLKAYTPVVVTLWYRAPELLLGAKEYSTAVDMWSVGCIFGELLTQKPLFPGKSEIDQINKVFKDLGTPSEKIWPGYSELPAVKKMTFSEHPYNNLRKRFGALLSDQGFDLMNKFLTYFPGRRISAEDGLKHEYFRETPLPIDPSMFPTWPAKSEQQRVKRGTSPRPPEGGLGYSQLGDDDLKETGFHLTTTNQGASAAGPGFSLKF
Chain of UniProt Q9HD20 (Q9HD20 whole entry, looked up): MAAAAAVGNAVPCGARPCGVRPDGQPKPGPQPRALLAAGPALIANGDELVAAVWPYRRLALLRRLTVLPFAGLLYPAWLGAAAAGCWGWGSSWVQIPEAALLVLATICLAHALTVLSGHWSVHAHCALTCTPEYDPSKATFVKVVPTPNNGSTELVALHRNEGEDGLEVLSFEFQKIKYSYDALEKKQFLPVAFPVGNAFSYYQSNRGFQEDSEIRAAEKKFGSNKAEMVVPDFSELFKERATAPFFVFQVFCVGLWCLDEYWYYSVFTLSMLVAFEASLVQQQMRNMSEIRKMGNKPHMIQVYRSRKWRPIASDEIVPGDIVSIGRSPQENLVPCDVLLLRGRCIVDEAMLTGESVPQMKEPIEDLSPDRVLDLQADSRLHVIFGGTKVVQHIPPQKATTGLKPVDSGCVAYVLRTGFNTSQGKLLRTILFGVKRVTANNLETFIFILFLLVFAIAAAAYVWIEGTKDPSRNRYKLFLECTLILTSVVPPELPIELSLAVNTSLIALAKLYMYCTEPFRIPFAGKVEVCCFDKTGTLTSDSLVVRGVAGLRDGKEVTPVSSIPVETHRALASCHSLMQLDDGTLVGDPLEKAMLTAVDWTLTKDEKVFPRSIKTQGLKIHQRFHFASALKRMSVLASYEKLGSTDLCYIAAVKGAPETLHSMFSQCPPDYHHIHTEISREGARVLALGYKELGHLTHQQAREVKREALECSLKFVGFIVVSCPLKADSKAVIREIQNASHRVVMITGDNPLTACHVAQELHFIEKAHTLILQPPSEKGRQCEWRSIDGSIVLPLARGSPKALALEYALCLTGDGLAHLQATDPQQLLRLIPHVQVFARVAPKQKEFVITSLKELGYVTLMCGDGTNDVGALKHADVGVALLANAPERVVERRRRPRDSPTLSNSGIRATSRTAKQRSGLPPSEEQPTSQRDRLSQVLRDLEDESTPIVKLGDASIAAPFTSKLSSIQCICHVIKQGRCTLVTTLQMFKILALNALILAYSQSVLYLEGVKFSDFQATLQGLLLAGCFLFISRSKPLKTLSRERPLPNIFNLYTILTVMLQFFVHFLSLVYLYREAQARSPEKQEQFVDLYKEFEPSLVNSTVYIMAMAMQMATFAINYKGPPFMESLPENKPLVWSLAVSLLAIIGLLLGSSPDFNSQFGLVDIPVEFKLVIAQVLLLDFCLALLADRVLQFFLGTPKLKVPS
Chain of UniProt Q96NL8 (Q96NL8 whole entry, looked up): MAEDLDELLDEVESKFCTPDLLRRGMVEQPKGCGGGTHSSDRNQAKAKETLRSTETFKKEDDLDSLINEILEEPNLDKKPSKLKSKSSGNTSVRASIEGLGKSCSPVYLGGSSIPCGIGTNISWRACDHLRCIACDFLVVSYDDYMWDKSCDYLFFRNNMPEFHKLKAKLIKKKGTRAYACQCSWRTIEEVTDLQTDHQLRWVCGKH

Target | log2 fold change
CDAN1 (UniProt Q8IWY9) | 0.031
CDK13 (UniProt Q14004) | 0.106
CFDP1 (UniProt Q9UEE9) | -0.015
ATP11A (UniProt P98196) | 0
BCKDK (UniProt O14874) | 0.067
BLOC1S6 (UniProt Q9UL45) | 0.043
CBX1 (UniProt P83916) | 0.006
CDC7 (UniProt O00311) | -0.003
C19orf54 (UniProt Q5BKX5) | -0.06
C8orf37 (UniProt Q96NL8) | -0.075
CDK2 (UniProt P24941) | 0.008
CEP76 (UniProt Q8TAP6) | -0.026
CDK11B (UniProt P21127) | 0.029
CASC4 (UniProt Q6P4E1) | 0.022
CCDC32 isoform 2 (UniProt Q9BV29) | -0.061
BCR (UniProt P11274) | 0.015
ATP13A1 (UniProt Q9HD20) | 0.067
CDKN1C (UniProt P49918) | 0.019

compound: CCn1cc(-c2ccnc3[nH]c(-c4cccc(CN(C)C)c4)cc23)c(-c2ccc(NC(=O)N(C)C)cc2)n1; assay: as above
How it was run: as §1

Target | log2 fold change
CENPQ (UniProt Q7L2Z9) | -0.44 (active)
CD63 (UniProt P08962) | -0.593 (active)
CARS isoform 3 (UniProt P49589) | 0.004
CCNC (UniProt P24863) | -0.211
CBFA2T3 (UniProt O75081) | -0.023
BUB1B isoform 3 (UniProt O60566) | 0.13
CES2 isoform 4 (UniProt O00748) | 0.002
CDC123 (UniProt O75794) | 0.018
CCDC85B (UniProt Q15834) | 0.126
CARD9 (UniProt Q9H257) | -0.036
CANX isoform 2 (UniProt P27824) | -0.074
CDKN2AIP (UniProt Q9NXV6) | -0.049
AURKA (UniProt O14965) | 0.719 (active)
CDC42BPA isoform 6 (UniProt Q5VT25) | 0.062
ATG13 isoform 2 (UniProt O75143) | -0.281 (active)
CARHSP1 (UniProt Q9Y2V2) | -0.02
CCAR2 (UniProt Q8N163) | -0.057
ATP6V0A2 (UniProt Q9Y487) | -0.117
CCPG1 isoform 5 (UniProt Q9ULG6) | -0.081
CCNB1 (UniProt P14635) | -0.023

Target | log2 fold change
CCNH (UniProt P51946) | 0.054
BCAR1 isoform 6 (UniProt P56945) | 0.064
CDAN1 (UniProt Q8IWY9) | -0.03
CDK13 (UniProt Q14004) | -0.09
CFDP1 (UniProt Q9UEE9) | -0.311 (active)
ATP11A (UniProt P98196) | -0.116
BCKDK (UniProt O14874) | -0.033
BLOC1S6 (UniProt Q9UL45) | 0.048
CBX1 (UniProt P83916) | 0.301 (active)
CDC7 (UniProt O00311) | -0.01
C19orf54 (UniProt Q5BKX5) | 0.013
C8orf37 (UniProt Q96NL8) | 0.225
CDK2 (UniProt P24941) | -0.055
CEP76 (UniProt Q8TAP6) | -0.04
CDK11B (UniProt P21127) | -0.047
CASC4 (UniProt Q6P4E1) | -0.05
CCDC32 isoform 2 (UniProt Q9BV29) | -0.246
BCR (UniProt P11274) | -0.112
ATP13A1 (UniProt Q9HD20) | 0.004
CDKN1C (UniProt P49918) | 0.073
